Data published in PubChem BioAssay (EPA / NIEHS).
Activity calls are given as the source filed them. How the source made its calls: active means hit-call score of the fitted dose curve at least 0.9, where 1 is the maximum; inactive means score below 0.9.

Key:
[1] = read-out: TIMP metallopeptidase inhibitor 2 (TIMP2), TIMP2 (gene 7077); assay: BSK_KF3CT_TIMP2: BioMAP Diversity Plus: KF3CT Assay for TIMP metallopeptidase inhibitor 2 (TIMP2) Biomarker Activity (AID 2283071); settings: primary human keratinocytes with fibroblasts; actives raise or lower the signal
Method in brief: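 Cells: human keratinocytes co-cultured with foreskin fibroblasts. Treat with chemical, 24 h. Measure TIMP-2 by ELISA; fit curves bidirectionally vs DMSO baseline.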

[2] = read-out: Transforming growth factor beta 1 (TGFb1), TGFB1 (gene 7040); assay: BSK_KF3CT_TGFb1: BioMAP Diversity Plus: KF3CT Assay for Transforming growth factor beta 1 (TGFb1) Biomarker Activity (AID 2283072); settings: primary human keratinocytes with fibroblasts; actives raise or lower the signal
Method in brief: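 Primary human skin cells (keratinocytes, foreskin fibroblasts) were co-cultured, exposed to test chemical and sampled at 24 h. TGF-b1 levels were measured by ELISA and fitted bidirectionally relative to DMSO.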

[3] = read-out: C-C motif chemokine 2 (Homo sapiens) (UniProt P13500); assay: BSK_KF3CT_MCP1: BioMAP Diversity Plus: KF3CT Assay for Monocyte Chemoattractant Protein 1 (MCP1/CCL2) Biomarker Activity (AID 2283073); settings: primary human keratinocytes with fibroblasts; actives raise or lower the signal
Method in brief: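 ELISA read-out of MCP-1, 24 h post-dose, in primary human skin keratinocytes co-cultured with fibroblasts. Parallel SRB staining monitors cytotoxicity; changes fitted both directions relative to DMSO.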

[4] = read-out: Matrix Metallopeptidase 9 (MMP9), MMP9 (gene 4318); assay: BSK_KF3CT_MMP9: BioMAP Diversity Plus: KF3CT Assay for Matrix Metallopeptidase 9 (MMP9) Biomarker Activity (AID 2283074); settings: primary human keratinocytes with fibroblasts; actives raise or lower the signal;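 on AC50: MMP9 protein level quantified by ELISA in the co-culture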
Method in brief: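 Human keratinocyte and foreskin fibroblast co-culture exposed to chemicals for 24 h; MMP9 biomarker measured by ELISA, bidirectional fitting relative to DMSO; cytotoxicity tracked by SRB total protein staining in parallel cultures.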

[5] = read-out: urokinase plasminogen activator (uPA), PLAU (gene 5328); assay: BSK_KF3CT_uPA: BioMAP Diversity Plus: KF3CT Assay for urokinase plasminogen activator (uPA) Biomarker Activity (AID 2283075); settings: primary human keratinocytes with fibroblasts; actives raise or lower the signal
Method in brief: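 Primary human keratinocyte/foreskin fibroblast co-culture exposed to chemical; uPA measured by ELISA at 24 h. Bidirectional fit versus DMSO, with parallel SRB total-protein staining for cytotoxicity.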

CD40, CD40 (gene 958) [6] = assay: BSK_LPS_CD40: BioMAP Diversity Plus: LPS Assay for CD40 Biomarker Activity (AID 2283076); settings: primary human HUVEC with PBMC; actives raise or lower the signal
Method in brief: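 In the LPS system of human endothelial cells with peripheral blood mononuclear cells, CD40 levels were read by ELISA 24 h post-treatment. Signal changes in either direction were fitted against the DMSO baseline, with parallel SRB protein staining.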

[7] = read-out: E-selectin (Homo sapiens) (UniProt P16581); assay: BSK_LPS_Eselectin: BioMAP Diversity Plus: LPS Assay for Eselectin Biomarker Activity (AID 2283077); settings: primary human HUVEC with PBMC; actives raise or lower the signal
Method in brief: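 E-selectin ELISA on LPS-stimulated endothelial cell/PBMC co-cultures, read 24 h post-treatment; gains and losses fitted against DMSO. Parallel SRB staining (0.1% SRB after 10% TCA fixation, 560 nm) flags overt cytotoxicity.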

[8] = read-out: Interleukin-8 (IL8), CXCL8 (gene 3576); assay: BSK_LPS_IL8: BioMAP Diversity Plus: LPS Assay for Interleukin-8 (IL8) Biomarker Activity (AID 2283078); settings: primary human HUVEC with PBMC; actives raise or lower the signal
Method in brief: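 ELISA read-out of IL-8 after 24 h chemical treatment of LPS-activated endothelial/PBMC human primary co-cultures. Changes either up or down relative to DMSO; overt cytotoxicity checked by sulforhodamine B staining in parallel wells.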

[9] = BSK_LPS_SRB: Viability Assessment in the BioMAP Diversity Plus: LPS Assay (AID 2283079); settings: primary human HUVEC with PBMC;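 further: total protein by sulforhodamine B absorbance as a cytotoxicity measure; measured one day after compound addition; fitted in both directions against DMSO so loss or gain of signal counts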
Method in brief: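 SRB viability endpoint: cells fixed with 10% TCA, stained with 0.1% SRB, read at 560 nm, 24 h post-dose. HUVEC/PBMC co-culture; signal change in either direction scored relative to DMSO.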

[10] = read-out: Interleukin-1 alpha (IL1a), IL1A (gene 3552); assay: BSK_LPS_IL1a: BioMAP Diversity Plus: LPS Assay for Interleukin-1 alpha (IL1a) Biomarker Activity (AID 2283080); settings: primary human HUVEC with PBMC; actives raise or lower the signal
Method in brief: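 Readout is IL-1a level by ELISA, 24 h post-dose, fitted as gain or loss relative to DMSO. System: LPS-activated human primary co-culture of vascular endothelium and peripheral blood mononuclear cells, with parallel SRB total-protein cytotoxicity.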

[11] = read-out: Monocyte Chemoattractant Protein-1 (MCP1), CCL2 (gene 6347); assay: BSK_LPS_MCP1: BioMAP Diversity Plus: LPS Assay for Monocyte Chemoattractant Protein-1 (MCP1) Biomarker Activity (AID 2283081); settings: primary human HUVEC with PBMC; actives raise or lower the signal;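 on AC50: secreted MCP-1 protein quantified by ELISA in culture supernatant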
Method in brief: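 Secreted MCP-1 read by ELISA at 24 h post-dosing in an LPS-activated co-culture of endothelial cells with peripheral blood mononuclear cells. Fits run in both directions, DMSO as baseline; parallel SRB staining tracks overt cytotoxicity.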

[12] = BSK_LPS_PGE2: BioMAP Diversity Plus: LPS Assay for Prostaglandin E2 (PGE2) Biomarker Activity (AID 2283082); settings: primary human HUVEC with PBMC; actives raise or lower the signal
Method in brief: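 LPS-activated HUVEC/PBMC co-culture; cmpd dosed, 24 h; PGE2 by ELISA; bidirectional fit vs DMSO; SRB (0.1%, TCA-fixed, 560 nm) in parallel plates for overt cytotox.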

[13] = read-out: Macrophage colony-stimulating factor (MCSF), CSF1 (gene 1435); assay: BSK_LPS_MCSF: BioMAP Diversity Plus: LPS Assay for Macrophage colony-stimulating factor (MCSF) Biomarker Activity (AID 2283083); settings: primary human HUVEC with PBMC; actives raise or lower the signal
Method in brief: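 Bidirectional fitting against DMSO was applied to M-CSF levels read by ELISA at 24 h post-dose. The system pairs human umbilical vein endothelium with peripheral blood mononuclear cells; parallel SRB staining tracked cytotoxicity.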

[14] = read-out: Tissue Factor, F3 (gene 2152); assay: BSK_LPS_TissueFactor: BioMAP Diversity Plus: LPS Assay for Tissue Factor Biomarker Activity (AID 2283084); settings: primary human HUVEC with PBMC; actives raise or lower the signal
Method in brief: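 Compound was added to an endothelial cell/PBMC co-culture, and after 24 h tissue factor (CD142) was read by ELISA. Gain or loss of signal was fitted against a DMSO baseline, and parallel SRB staining (560 nm) tracked overt cytotoxicity.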

[15] = read-out: Tumor necrosis factor (Homo sapiens) (UniProt P01375); assay: BSK_LPS_TNFa: BioMAP Diversity Plus: LPS Assay for Tumour Necrosis Factor alpha (TNFa) Biomarker Activity (AID 2283085); settings: primary human HUVEC with PBMC; actives raise or lower the signal
Method in brief: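 Read-out is ELISA of TNFa in primary human endothelial cell–PBMC co-cultures at 24 h after compound. Activity in either direction was fitted against DMSO.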

[16] = read-out: Vascular cell adhesion molecule 1 (VCAM1), VCAM1 (gene 7412); assay: BSK_LPS_VCAM1: BioMAP Diversity Plus: LPS Assay for Vascular cell adhesion molecule 1 (VCAM1) Biomarker Activity (AID 2283086); settings: primary human HUVEC with PBMC; actives raise or lower the signal
Method in brief: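 HUVEC + PBMC co-culture, LPS system; compound 24 h; VCAM-1 by ELISA; bidirectional fit vs DMSO control; parallel SRB (0.1%, TCA-fixed, 560 nm) for cytotoxicity.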

CD38, CD38 (gene 952) = assay: BSK_SAg_CD38: BioMAP Diversity Plus: SAg Assay for CD38 Biomarker Activity (AID 2283087); settings: primary human HUVEC with PBMC; actives raise or lower the signal
Method in brief: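 Human HUVEC plus PBMC co-culture stimulated with superantigen; CD38 measured by ELISA 24 h after chemical dosing. Fluorescence read-out, bidirectional fit against DMSO; cytotoxicity tracked in parallel by SRB and Alamar Blue.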

CD40, CD40 (gene 958) [17] = assay: BSK_SAg_CD40: BioMAP Diversity Plus: SAg Assay for CD40 Biomarker Activity (AID 2283088); settings: primary human HUVEC with PBMC; actives raise or lower the signal
Method in brief: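 CD40 is measured by fluorescence ELISA in an endothelial/PBMC primary human co-culture at 24 h post-dose. Fitting is bidirectional, DMSO baseline. Parallel SRB staining (560 nm) flags cytotoxicity.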

CD69, CD69 (gene 969) = assay: BSK_SAg_CD69: BioMAP Diversity Plus: SAg Assay for CD69 Biomarker Activity (AID 2283089); settings: primary human HUVEC with PBMC; actives raise or lower the signal;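 on AC50: cell surface CD69 protein quantified by ELISA with fluorescence detection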
Method in brief: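 ELISA, fluorescence read-out: CD69 on human umbilical vein endothelial cell + PBMC co-culture, 24 h post-dosing. Gain or loss of signal fitted bidirectionally against DMSO baseline.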

[18] = read-out: Monocyte Chemoattractant Protein-1 (MCP1), CCL2 (gene 6347); assay: BSK_SAg_MCP1: BioMAP Diversity Plus: SAg Assay for Monocyte Chemoattractant Protein-1 (MCP1) Biomarker Activity (AID 2283090); settings: primary human HUVEC with PBMC; actives raise or lower the signal
Method in brief: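 MCP-1 levels in the endothelial–PBMC SAg co-culture were quantified by ELISA at 24 h post-dosing; both increases and decreases versus DMSO scored. Cytotoxicity monitored by SRB total protein in parallel cultures.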

Sequence of E-selectin (Homo sapiens) (P16581 whole entry, looked up): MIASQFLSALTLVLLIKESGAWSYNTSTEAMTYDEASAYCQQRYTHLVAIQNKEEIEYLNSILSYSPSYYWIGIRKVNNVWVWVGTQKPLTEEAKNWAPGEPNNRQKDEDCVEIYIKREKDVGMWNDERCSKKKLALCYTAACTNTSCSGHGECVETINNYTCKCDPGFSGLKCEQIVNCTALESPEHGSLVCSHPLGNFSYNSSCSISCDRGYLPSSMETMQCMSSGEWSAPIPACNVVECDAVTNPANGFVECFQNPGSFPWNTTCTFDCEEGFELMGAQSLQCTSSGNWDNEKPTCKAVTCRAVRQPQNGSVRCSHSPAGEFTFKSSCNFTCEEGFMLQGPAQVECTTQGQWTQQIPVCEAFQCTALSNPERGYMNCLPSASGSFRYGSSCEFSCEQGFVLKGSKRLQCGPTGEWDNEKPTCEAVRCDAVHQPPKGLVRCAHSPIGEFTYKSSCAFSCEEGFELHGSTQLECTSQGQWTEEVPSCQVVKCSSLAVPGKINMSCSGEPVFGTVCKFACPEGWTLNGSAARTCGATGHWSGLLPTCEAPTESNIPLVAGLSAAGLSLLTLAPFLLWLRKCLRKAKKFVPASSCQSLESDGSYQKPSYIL
Sequence of Tumor necrosis factor (Homo sapiens) (P01375 whole entry, looked up): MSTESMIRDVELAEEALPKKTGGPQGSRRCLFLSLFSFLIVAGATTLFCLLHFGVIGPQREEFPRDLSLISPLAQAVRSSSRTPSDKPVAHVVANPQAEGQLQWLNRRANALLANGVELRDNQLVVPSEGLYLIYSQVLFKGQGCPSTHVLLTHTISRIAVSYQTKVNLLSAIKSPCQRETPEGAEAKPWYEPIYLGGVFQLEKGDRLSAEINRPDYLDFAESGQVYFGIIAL

For `O=C(O)c1ccc([N+](=O)[O-])cc1`, the outcome [1] was “inactive”, the outcome [2] was “inactive” and the outcome [3] was “inactive”. For the same compound, the outcome [4] was “inactive”, the outcome [5] was “inactive” and the outcome (CD40, CD40 (gene 958) [6]) was “inactive”. The outcome [7] was “inactive”, the outcome [8] was “inactive” and the outcome [9] was “inactive”. For the same compound, the outcome [10] was “inactive”, the outcome [11] was “inactive” and the outcome [12] was “inactive”. For the same compound, the outcome [13] was “inactive”, the outcome [14] was “inactive” and the outcome [15] was “inactive”. For the same compound, the outcome [16] was “inactive”, the outcome (CD38, CD38 (gene 952)) was “inactive” and the outcome (CD40, CD40 (gene 958) [17]) was “inactive”. The outcome (CD69, CD69 (gene 969)) was “inactive” and the outcome [18] was “inactive”.

With `C=C(C)C(=O)O[C@H]1C[C@@H]2CC[C@@]1(C)C2(C)C` the AC50 [1] was 10.2 µM (active), the outcome [2] was “inactive” and the AC50 [3] was 12.8 µM (active). The AC50 [4] was 20 µM (active), the AC50 [5] was 13.8 µM (active) and the AC50 (CD40, CD40 (gene 958) [6]) was 27.8 µM (active). The AC50 [7] was 29.6 µM (active), the AC50 [8] was 31.2 µM (active) and the AC50 [9] was 30.4 µM (active). The AC50 [10] was 25.8 µM (active), the AC50 [11] was 31.1 µM (active) and the outcome [12] was “inactive”. The AC50 [13] was 29.9 µM (active), the AC50 [14] was 36.8 µM (active) and the outcome [15] was “inactive”. For the same compound, the AC50 [16] was 30.6 µM (active), the AC50 (CD38, CD38 (gene 952)) was 33.8 µM (active) and the AC50 (CD40, CD40 (gene 958) [17]) was 31.8 µM (active). For the same compound, the AC50 (CD69, CD69 (gene 969)) was 30.8 µM (active) and the AC50 [18] was 34.1 µM (active).

In the case of `CC(=O)Nc1ccccc1O`, the outcome [1] is reported as “inactive”, the outcome [2] is reported as “inactive” and the outcome [3] is reported as “inactive”. For the same compound, the outcome [4] was “inactive”, the outcome [5] was “inactive” and the outcome (CD40, CD40 (gene 958) [6]) was “inactive”. For the same compound, the outcome [7] was “inactive”, the outcome [9] was “inactive” and the outcome [10] was “inactive”. The outcome [11] was “inactive”, the outcome [12] was “inactive” and the outcome [13] was “inactive”. For the same compound, the outcome [14] was “inactive”, the outcome [15] was “inactive” and the outcome [16] was “inactive”. The outcome (CD38, CD38 (gene 952)) was “inactive”, the outcome (CD40, CD40 (gene 958) [17]) was “inactive” and the outcome (CD69, CD69 (gene 969)) was “inactive”. The outcome [18] was “inactive”.
